# In article PMC7862700, “An all-to-all approach to the identification of sequence-specific readers for epigenetic DNA modifications on cytosine”:
# What was measured:
# Experiment in all cases: DAPPL (digital affinity profiling via proximity ligation, sequencing); 10 mM Tris-HCl pH 7.5, 50 mM NaCl, 1 mM DTT, 4% glycerol, room temperature, 30 min; GST-TFs on glutathione beads, 16-mer random dsDNA library, 0.1% formaldehyde crosslink after washing; high values mean tight binding
# Conditions in all cases: protein: recombinant; tags: N-terminal GST; dsDNA, one strand shown
# FLI1 = target: T1, FLI1 (Homo sapiens, UniProt Q01543 1-452)
# T1 sequence: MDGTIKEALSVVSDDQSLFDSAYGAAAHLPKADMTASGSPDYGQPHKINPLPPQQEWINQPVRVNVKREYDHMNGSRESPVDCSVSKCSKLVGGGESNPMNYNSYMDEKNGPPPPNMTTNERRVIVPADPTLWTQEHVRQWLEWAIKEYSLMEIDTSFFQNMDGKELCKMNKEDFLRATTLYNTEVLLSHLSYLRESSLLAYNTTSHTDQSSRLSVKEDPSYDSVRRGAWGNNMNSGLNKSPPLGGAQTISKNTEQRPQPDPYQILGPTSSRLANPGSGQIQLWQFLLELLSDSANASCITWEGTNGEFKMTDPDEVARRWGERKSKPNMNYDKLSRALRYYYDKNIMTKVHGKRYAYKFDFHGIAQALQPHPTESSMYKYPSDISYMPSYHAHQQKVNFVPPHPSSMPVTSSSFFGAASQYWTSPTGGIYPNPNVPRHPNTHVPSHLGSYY
# Procedure, shortened: (§1)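 Human transcription factors carrying a GST fusion were produced in yeast, bound to glutathione beads, tagged with DNA barcodes and pooled together with a tag-only sample. Each pool was held with 200 nmole of a random double-stranded 16-mer DNA library in Tris/NaCl/DTT/glycerol buffer for 30 min at room temperature, then washed, crosslinked in 0.1% formaldehyde, proximity-ligated with BsaI/T4 ligase (1 h, 37 °C), PCR-amplified and sequenced on an Illumina NextSeq500. Binding signal is the read frequency of each hexamer for a given factor divided by its frequency in the tag-only sample.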
# ELK1 = target: T2, ELK1 (Homo sapiens, UniProt P19419 1-428)
# T2 sequence: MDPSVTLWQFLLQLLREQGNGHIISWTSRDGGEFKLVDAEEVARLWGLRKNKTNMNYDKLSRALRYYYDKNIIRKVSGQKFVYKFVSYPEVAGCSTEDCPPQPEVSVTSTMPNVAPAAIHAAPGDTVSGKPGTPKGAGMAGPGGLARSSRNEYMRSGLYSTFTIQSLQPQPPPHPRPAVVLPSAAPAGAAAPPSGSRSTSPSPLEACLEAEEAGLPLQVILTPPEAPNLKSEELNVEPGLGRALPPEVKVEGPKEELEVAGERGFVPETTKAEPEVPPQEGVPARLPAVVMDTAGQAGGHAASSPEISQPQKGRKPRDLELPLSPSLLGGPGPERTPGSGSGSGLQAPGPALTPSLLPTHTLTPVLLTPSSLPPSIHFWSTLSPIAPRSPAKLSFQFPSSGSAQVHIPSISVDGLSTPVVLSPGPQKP
# Procedure, shortened: as §1
# GABPA = target: T3, GABPA (Homo sapiens, UniProt Q06546 1-454)
# T3 sequence: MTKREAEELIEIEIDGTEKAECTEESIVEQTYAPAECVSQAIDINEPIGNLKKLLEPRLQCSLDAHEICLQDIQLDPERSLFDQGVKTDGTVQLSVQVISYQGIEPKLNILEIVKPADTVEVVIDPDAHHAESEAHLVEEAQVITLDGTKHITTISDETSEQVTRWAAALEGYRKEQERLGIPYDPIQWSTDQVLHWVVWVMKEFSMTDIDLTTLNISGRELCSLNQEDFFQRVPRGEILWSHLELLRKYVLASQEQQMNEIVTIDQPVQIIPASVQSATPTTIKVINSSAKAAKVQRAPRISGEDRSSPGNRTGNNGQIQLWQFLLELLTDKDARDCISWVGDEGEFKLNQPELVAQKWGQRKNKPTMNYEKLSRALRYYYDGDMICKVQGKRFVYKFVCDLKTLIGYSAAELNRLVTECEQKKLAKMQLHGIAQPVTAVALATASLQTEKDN
# Procedure, shortened: as §1
# ERG = target: T4, ERG (Homo sapiens, UniProt P11308 1-479)
# T4 sequence: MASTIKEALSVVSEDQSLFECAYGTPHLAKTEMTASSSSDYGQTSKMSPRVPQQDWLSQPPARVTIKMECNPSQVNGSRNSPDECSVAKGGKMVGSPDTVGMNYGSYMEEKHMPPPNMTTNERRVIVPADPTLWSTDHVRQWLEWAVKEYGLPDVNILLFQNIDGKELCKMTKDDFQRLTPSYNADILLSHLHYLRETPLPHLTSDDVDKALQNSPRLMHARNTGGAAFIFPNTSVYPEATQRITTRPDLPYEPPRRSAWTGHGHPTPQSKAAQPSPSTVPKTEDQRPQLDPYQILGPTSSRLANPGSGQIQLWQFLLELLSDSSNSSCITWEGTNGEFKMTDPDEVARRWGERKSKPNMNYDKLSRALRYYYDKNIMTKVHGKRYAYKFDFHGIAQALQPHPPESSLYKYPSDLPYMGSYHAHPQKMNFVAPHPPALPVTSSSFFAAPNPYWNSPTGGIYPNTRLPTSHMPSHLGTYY
# Procedure, shortened: as §1
# ELF1 = ELF1 (Homo sapiens, UniProt P32519 1-619)
# Procedure, shortened: as §1
# EHF = target: T5, EHF (Homo sapiens, UniProt Q9NZC4 1-300)
# T5 sequence: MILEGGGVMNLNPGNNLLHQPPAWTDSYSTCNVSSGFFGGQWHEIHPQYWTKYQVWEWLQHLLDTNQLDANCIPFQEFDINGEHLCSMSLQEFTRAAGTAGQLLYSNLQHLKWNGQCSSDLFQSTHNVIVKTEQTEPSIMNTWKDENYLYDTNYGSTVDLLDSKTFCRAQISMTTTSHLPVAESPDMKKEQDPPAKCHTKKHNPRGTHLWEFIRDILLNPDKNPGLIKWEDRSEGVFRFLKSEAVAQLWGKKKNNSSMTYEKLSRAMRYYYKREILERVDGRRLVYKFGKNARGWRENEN
# Procedure, shortened: as §1
# SPI1 = SPI1 (Homo sapiens, UniProt P17947 1-270)
# Procedure, shortened: as §1
# SPIB = SPIB (Homo sapiens, UniProt Q01892 1-262)
# Procedure, shortened: as §1
# ETV5 = ETV5 (Homo sapiens, UniProt P41161 1-510)
# Procedure, shortened: as §1
# SPIC = target: T6, SPIC (Homo sapiens, UniProt Q8N5J4 1-248)
# T6 sequence: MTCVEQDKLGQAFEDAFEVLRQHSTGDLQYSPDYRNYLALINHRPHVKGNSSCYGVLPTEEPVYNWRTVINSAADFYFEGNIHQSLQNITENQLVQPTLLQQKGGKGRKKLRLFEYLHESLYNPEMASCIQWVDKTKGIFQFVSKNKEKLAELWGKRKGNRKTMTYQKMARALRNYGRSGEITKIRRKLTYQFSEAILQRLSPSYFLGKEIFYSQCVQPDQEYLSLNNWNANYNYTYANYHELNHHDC
# Procedure, shortened: as §1
# ELF4 = ELF4 (Homo sapiens, UniProt Q99607 1-663)
# Procedure, shortened: as §1
# ETV1 = ETV1 (Homo sapiens, UniProt P50549 1-477)
# Procedure, shortened: as §1
# ERF = target: T7, ERF (Homo sapiens, UniProt P50548 1-548)
# T7 sequence: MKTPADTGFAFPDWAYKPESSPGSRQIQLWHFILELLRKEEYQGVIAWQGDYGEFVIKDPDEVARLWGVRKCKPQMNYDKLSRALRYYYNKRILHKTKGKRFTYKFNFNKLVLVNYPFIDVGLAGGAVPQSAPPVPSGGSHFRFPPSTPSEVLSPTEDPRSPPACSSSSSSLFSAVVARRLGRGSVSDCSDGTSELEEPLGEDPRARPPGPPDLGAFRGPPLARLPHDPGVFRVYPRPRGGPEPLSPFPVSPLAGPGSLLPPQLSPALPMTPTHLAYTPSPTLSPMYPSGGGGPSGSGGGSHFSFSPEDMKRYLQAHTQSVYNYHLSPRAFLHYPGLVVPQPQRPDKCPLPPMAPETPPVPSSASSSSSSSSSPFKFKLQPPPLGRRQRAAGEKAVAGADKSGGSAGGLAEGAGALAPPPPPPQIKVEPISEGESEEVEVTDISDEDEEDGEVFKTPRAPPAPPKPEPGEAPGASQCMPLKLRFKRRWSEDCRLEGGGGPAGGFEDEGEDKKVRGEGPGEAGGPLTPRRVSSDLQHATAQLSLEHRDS
# Procedure, shortened: as §1
# ETV3L = target: T8, ETV3L (Homo sapiens, UniProt Q6ZN32 1-361)
# T8 sequence: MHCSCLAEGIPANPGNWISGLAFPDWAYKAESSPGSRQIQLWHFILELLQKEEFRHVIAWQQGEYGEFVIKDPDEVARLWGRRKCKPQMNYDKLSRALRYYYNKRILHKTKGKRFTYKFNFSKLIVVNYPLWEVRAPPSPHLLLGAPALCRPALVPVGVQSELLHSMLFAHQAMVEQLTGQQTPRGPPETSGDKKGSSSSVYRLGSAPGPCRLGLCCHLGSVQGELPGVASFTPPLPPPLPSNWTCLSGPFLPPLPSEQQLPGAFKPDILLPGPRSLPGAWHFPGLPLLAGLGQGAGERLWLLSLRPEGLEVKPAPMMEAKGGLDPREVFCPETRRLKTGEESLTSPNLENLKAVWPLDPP
# Procedure, shortened: as §1
# SPDEF = target: T9, SPDEF (Homo sapiens, UniProt O95238 1-335)
# T9 sequence: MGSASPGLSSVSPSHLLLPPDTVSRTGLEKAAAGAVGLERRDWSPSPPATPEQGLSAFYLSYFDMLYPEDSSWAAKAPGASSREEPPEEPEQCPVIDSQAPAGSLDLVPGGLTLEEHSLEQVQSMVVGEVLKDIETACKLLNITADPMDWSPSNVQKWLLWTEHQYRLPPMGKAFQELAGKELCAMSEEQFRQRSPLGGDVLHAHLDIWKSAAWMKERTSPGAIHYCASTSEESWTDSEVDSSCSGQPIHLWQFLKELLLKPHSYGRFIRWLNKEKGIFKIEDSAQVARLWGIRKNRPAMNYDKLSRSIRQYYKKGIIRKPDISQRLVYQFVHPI
# Procedure, shortened: as §1
# ETV3 = target: T10, ETV3 (Homo sapiens, UniProt P41162-2 1-143)
# T10 sequence: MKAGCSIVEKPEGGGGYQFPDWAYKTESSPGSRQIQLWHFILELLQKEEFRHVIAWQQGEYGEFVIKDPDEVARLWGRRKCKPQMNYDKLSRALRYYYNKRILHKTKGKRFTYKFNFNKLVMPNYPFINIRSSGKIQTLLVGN
# Procedure, shortened: as §1
# Chain of ELF1 (P32519 whole entry): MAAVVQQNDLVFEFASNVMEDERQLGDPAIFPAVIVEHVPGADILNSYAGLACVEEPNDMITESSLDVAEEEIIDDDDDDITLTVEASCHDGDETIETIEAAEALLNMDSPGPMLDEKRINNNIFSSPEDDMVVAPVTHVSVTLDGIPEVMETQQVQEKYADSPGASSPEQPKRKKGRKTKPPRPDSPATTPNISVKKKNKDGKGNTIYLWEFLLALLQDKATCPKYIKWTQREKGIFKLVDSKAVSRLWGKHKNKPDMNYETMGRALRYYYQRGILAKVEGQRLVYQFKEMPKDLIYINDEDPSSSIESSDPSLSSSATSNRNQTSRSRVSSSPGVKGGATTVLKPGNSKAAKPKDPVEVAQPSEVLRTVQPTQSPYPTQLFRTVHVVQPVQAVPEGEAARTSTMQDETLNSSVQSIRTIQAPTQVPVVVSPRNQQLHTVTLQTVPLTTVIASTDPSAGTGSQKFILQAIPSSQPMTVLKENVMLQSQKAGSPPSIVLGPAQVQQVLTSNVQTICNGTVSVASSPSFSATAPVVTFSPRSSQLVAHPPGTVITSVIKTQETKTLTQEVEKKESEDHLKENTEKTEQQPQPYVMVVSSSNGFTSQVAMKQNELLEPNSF
# Chain of SPIB (Q01892 whole entry): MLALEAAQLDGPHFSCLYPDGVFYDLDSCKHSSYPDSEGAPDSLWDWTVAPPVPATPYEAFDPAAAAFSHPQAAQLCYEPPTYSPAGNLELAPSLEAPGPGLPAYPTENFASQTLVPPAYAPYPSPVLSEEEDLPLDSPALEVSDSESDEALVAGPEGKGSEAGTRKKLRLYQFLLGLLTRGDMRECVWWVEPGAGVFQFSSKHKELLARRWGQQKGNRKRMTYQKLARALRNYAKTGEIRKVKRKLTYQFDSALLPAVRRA
# Chain of ETV5 (P41161 whole entry): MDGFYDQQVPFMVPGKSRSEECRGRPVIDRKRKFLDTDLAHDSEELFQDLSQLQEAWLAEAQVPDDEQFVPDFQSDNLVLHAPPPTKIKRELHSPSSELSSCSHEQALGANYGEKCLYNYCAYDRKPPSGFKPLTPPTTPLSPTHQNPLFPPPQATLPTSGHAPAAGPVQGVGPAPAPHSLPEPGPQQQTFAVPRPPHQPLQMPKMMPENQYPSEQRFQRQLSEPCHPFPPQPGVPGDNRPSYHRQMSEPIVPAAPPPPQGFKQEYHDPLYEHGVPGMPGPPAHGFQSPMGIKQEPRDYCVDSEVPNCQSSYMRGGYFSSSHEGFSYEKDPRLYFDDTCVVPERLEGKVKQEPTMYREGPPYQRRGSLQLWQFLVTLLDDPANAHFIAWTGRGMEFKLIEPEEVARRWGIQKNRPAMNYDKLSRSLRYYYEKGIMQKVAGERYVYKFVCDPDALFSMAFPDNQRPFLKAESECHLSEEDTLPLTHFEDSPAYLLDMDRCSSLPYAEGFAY
# Chain of ETV1 (P50549 whole entry): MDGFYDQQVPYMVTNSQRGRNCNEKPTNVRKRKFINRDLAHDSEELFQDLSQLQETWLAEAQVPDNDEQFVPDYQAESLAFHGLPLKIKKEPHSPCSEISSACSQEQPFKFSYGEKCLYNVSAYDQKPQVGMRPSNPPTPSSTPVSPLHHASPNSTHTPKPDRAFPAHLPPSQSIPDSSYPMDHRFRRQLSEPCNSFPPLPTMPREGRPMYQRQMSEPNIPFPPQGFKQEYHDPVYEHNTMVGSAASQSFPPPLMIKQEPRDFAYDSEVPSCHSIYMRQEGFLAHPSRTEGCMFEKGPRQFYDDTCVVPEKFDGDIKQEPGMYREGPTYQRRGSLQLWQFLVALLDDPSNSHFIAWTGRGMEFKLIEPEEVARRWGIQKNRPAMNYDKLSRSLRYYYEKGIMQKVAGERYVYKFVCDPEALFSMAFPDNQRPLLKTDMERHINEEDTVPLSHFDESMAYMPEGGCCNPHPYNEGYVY
# Chain of ELF4 (Q99607 whole entry): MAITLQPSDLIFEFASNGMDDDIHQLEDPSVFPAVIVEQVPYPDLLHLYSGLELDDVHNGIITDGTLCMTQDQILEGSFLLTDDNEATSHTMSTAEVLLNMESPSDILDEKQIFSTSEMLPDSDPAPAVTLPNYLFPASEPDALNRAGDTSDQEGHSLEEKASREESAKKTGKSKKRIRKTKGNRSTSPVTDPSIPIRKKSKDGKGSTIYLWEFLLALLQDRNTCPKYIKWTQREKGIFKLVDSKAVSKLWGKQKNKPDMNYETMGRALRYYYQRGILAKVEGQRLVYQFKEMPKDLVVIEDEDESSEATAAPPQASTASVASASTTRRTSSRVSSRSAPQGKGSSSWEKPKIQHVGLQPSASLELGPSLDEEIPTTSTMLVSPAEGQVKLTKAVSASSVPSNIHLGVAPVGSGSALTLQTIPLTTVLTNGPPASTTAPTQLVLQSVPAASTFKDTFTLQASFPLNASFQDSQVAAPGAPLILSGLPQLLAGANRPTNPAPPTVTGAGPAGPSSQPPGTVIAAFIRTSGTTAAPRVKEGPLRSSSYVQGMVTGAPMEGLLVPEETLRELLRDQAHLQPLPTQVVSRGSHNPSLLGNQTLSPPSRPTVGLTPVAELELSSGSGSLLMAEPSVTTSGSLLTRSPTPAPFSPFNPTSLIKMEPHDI
sequence,measurement,setting,value
GTTGAT,binding signal,FLI1,"1.04 fold enrichment (6-mer frequency, TF over GST control)"
same,binding signal,ELK1,"1.12 fold enrichment (6-mer frequency, TF over GST control)"
same,binding signal,GABPA,"1.12 fold enrichment (6-mer frequency, TF over GST control)"
same,binding signal,ERG,"1.08 fold enrichment (6-mer frequency, TF over GST control)"
same,binding signal,ELF1,"1.11 fold enrichment (6-mer frequency, TF over GST control)"
same,binding signal,EHF,"1.04 fold enrichment (6-mer frequency, TF over GST control)"
same,binding signal,SPI1,"1.12 fold enrichment (6-mer frequency, TF over GST control)"
same,binding signal,SPIB,"1.1 fold enrichment (6-mer frequency, TF over GST control)"
same,binding signal,ETV5,"1.14 fold enrichment (6-mer frequency, TF over GST control)"
same,binding signal,SPIC,"1.17 fold enrichment (6-mer frequency, TF over GST control)"
same,binding signal,ELF4,"1.15 fold enrichment (6-mer frequency, TF over GST control)"
same,binding signal,ETV1,"1.09 fold enrichment (6-mer frequency, TF over GST control)"
same,binding signal,ERF,"1.05 fold enrichment (6-mer frequency, TF over GST control)"
same,binding signal,ETV3L,"1.09 fold enrichment (6-mer frequency, TF over GST control)"
same,binding signal,SPDEF,"1.07 fold enrichment (6-mer frequency, TF over GST control)"
same,binding signal,ETV3,"1.08 fold enrichment (6-mer frequency, TF over GST control)"
